High-throughput results (PubChem BioAssay)
Only some compounds are listed: those with a hit (about 1.4% of all), similar ones and a draw of the others.
ugtP null kill – growth inhibition of S. aureus ugtP deletion strain; S. aureus RN4220 ugtP deletion, OD600 growth, 16 h; growth inhibition, % (no concentration beside the values); 330,000 compounds, 0.54% hits; in the data active = growth inhibition above about 68%;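 also: plate controls were untreated wells for no effect and antibiotic for full effect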
PrPC surface inh – reduces human prion protein on the cell surface | 370,000 compounds, 0.43% hits | P04156 | AID 720596 | cell surface PrPC, TR-FRET read-out | inhibition, % at 13.8 µM; in the data active = inhibition above about 24%; also: 0% = median of the test wells and 100% = reference compound wells
RN4220 kill – S. aureus RN4220 growth inhibition. OD600, 16 h. inhibition, % (concentration not given with the values). 330,000 compounds, 0.33% hits. AID 1259311; in the data active = inhibition above about 85%;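 also: plate controls were untreated cells for no effect and reference antibiotic for full effect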
BJeLR viability – kills HRASV12-expressing BJeLR cells; BJeLR (HRASV12) viability, CellTiter-Glo ATP luminescence, 48 h; inhibition, % (concentration not given with the values); 300,000 compounds, 0.17% hits; AID 1554; in the data active = inhibition above about 50%
VHR inh abs – blocks human VHR1 dual specificity phosphatase. 290,000 compounds, 0.52% hits. AID 1654. recombinant VHR phosphatase, pNPP absorbance. P51452. inhibition, % at 13.3 µM; in the data active = inhibition above about 50%
Target sequence (P51452 whole entry, looked up): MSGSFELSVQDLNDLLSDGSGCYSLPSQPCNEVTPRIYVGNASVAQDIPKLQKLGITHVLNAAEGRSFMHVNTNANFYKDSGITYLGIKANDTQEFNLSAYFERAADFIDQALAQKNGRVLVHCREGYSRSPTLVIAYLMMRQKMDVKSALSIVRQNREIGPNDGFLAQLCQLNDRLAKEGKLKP
3CLpro inhibitor – SARS-CoV 3CLpro protease inhibition | AID 1706 | recombinant SARS-CoV 3CLpro, quenched FRET peptide cleavage | 290,000 compounds, 0.14% hits | inhibition, % at 6 µM; in the data active = inhibition above about 12%
Numbers without * were called inactive.

Results for Cc1cccc(-c2cc3c(N=O)c4ccccc4c-3n[nH]2)c1 ?
PrPC surface inh: -8; BJeLR viability: 17; VHR inh abs: 16; 3CLpro inhibitor: 2

How did O=C1CCCN1c1ncc(S(=O)(=O)c2ccc([N+](=O)[O-])cc2)s1 do in these assays?
ugtP null kill: 75; PrPC surface inh: -14; RN4220 kill: 72; BJeLR viability: -2; VHR inh abs: -2; 3CLpro inhibitor: -1

Results for N#C/C(=N\Nc1ccc(Cl)cc1)C(=O)c1ccsc1 ?
PrPC surface inh: 11; BJeLR viability: 11; VHR inh abs: -11; 3CLpro inhibitor: 5

Results for CC(/C=C1\SC(=S)N(c2ccc(C(=O)O)cc2)C1=O)=C\c1ccccc1 ?
PrPC surface inh: 1; BJeLR viability: -1; VHR inh abs: 53*; 3CLpro inhibitor: 0

Results for COc1ccc2nc(NC(=O)c3ccccc3C(=O)O)sc2c1 ?
ugtP null kill: -4; PrPC surface inh: 3; RN4220 kill: 2; BJeLR viability: -7; 3CLpro inhibitor: -3

What do the screens show for `CCOC(=O)C(NC(=O)Nc1ccc(F)cc1F)(Oc1ccc(F)cc1)C(F)(F)F` (centres undefined)?
ugtP null kill: 71; PrPC surface inh: 2; RN4220 kill: 85*; BJeLR viability: -8; VHR inh abs: -7; 3CLpro inhibitor: 5

Results for O=C(Nc1cc(C(F)(F)F)ccc1N1CCOCC1)c1n[nH]c(=O)c2ccccc12 ?
ugtP null kill: 98*; PrPC surface inh: -1; RN4220 kill: 100*; BJeLR viability: -2; VHR inh abs: 12; 3CLpro inhibitor: -2

Results for CC(C)n1c(NCc2cc(Cl)ccc2O)nc2ccccc21 ?
ugtP null kill: -16; PrPC surface inh: -9; RN4220 kill: -25; BJeLR viability: -5; VHR inh abs: 54*; 3CLpro inhibitor: -4

How did Cc1ccc(CNC(=O)c2ccccc2NC(=O)CN2CCN(C)CC2)cc1 do in these assays?
ugtP null kill: 3; PrPC surface inh: -10; RN4220 kill: 2; BJeLR viability: 9; VHR inh abs: 56*; 3CLpro inhibitor: -3

How did C=CC[n+]1ccc(/C=C2\C=Cc3cc(C)ccc3N2CC)c2ccccc21 do in these assays?
ugtP null kill: 93*; RN4220 kill: 92*; VHR inh abs: -1; 3CLpro inhibitor: -4

How did O=C1C=C(c2cccc(Cl)c2)CC(c2ccc3c(c2)OCO3)C1 (centres undefined) do in these assays?
ugtP null kill: 9; RN4220 kill: 7

Results for CCCCCCC(C)(C)c1ccc(C2CC(O)CCC2CCCO)c(O)c1 (centres undefined) ?
ugtP null kill: -2; RN4220 kill: -7

Results for O=C(Nc1nc(-c2cccs2)c(C(=O)C(F)(F)F)s1)c1ccccc1 ?
ugtP null kill: 89; PrPC surface inh: -1; RN4220 kill: 88*; BJeLR viability: 13; VHR inh abs: -4; 3CLpro inhibitor: 1

What do the screens show for `COc1ccc(OCC(O)Cn2c(N3CCCCC3)nc3c2c(=O)n(C)c(=O)n3C)cc1` (centres undefined)?
ugtP null kill: 2; PrPC surface inh: 2; RN4220 kill: 2; BJeLR viability: -8; VHR inh abs: 58*; 3CLpro inhibitor: 2

What do the screens show for `CC1CCN(S(=O)(=O)c2ccc3c(c2)C(=NO)c2cc(S(=O)(=O)N4CCC(C)CC4)ccc2-3)CC1`?
ugtP null kill: -29; PrPC surface inh: -3; RN4220 kill: -25; VHR inh abs: 27; 3CLpro inhibitor: -3

How did Cc1ccc(C)c(Cn2nc(-c3ccccc3)ccc2=O)c1 do in these assays?
ugtP null kill: 3; PrPC surface inh: 1; RN4220 kill: -1; BJeLR viability: -2; VHR inh abs: 53*; 3CLpro inhibitor: 6

What do the screens show for `CCCc1noc2c1C(=NO)CC(c1ccccc1)C2` (centres undefined)?
ugtP null kill: 1; RN4220 kill: -10

Results for Cc1ccc2[nH]cc(CCNC(=O)c3cccs3)c2c1 ?
ugtP null kill: -11; PrPC surface inh: 6; RN4220 kill: -1; BJeLR viability: 4; VHR inh abs: 52*; 3CLpro inhibitor: 2

What do the screens show for `CCOC(=O)Cc1csc(NC(=O)CSc2nc(C)cc(C)n2)n1`?
ugtP null kill: 6; PrPC surface inh: -3; RN4220 kill: 2

What do the screens show for `CN(CC=CC#CC(C)(C)C)Cc1cccc2ccccc12`?
ugtP null kill: 89*; RN4220 kill: -6

Results for CCC(C)Sc1cc(-c2nc3ccccn3c2NC2CCCCC2)ccc1OC (centres undefined) ?
ugtP null kill: 99*; PrPC surface inh: 7; RN4220 kill: 100*; BJeLR viability: -5

What do the screens show for `COc1ccc(OC)c2c1C(=O)C(Cl)=C(Cl)C2=O`?
PrPC surface inh: 1; BJeLR viability: 91*; VHR inh abs: -18; 3CLpro inhibitor: 2

What do the screens show for `Cc1ccc(-n2nc(C(=O)N3CCOCC3)cc2-c2ccc(Cl)cc2)cc1`?
ugtP null kill: 92*; PrPC surface inh: -5; RN4220 kill: -3; BJeLR viability: 1; VHR inh abs: -7; 3CLpro inhibitor: 2

What do the screens show for `COc1ccc(C(=O)NNC(=O)CSc2ccccc2)cc1`?
ugtP null kill: 5; PrPC surface inh: 4; RN4220 kill: 2; BJeLR viability: 6; VHR inh abs: 17; 3CLpro inhibitor: 3

What do the screens show for `Cc1cc(OC(C)C(=O)NCCCN2CCOCC2)ccc1Cl` (centres undefined)?
ugtP null kill: -4; PrPC surface inh: -1; RN4220 kill: -4; BJeLR viability: 6; VHR inh abs: 50*; 3CLpro inhibitor: 5

Results for COc1ccc(-c2cc(C(=O)Nc3ccc(F)cc3F)no2)cc1 ?
ugtP null kill: 0; PrPC surface inh: 8; RN4220 kill: 2; BJeLR viability: 4; VHR inh abs: 55*; 3CLpro inhibitor: -5

Results for N/C(=N\OC(=O)COc1ccc(Br)cc1Cl)c1ccccn1 ?
ugtP null kill: 6; PrPC surface inh: 20; RN4220 kill: 7; BJeLR viability: -9; VHR inh abs: 2; 3CLpro inhibitor: 1

What do the screens show for `CC(C)Oc1ccc(CNC(=O)Cn2ccc3cc(S(=O)(=O)N4CCCC4)ccc32)cc1`?
ugtP null kill: 4; PrPC surface inh: -4; RN4220 kill: 4; BJeLR viability: -2; VHR inh abs: 53*; 3CLpro inhibitor: 1

Results for Cc1nc(-c2ccc(S(=O)(=O)Nc3cccc(S(N)(=O)=O)c3)s2)cs1 ?
ugtP null kill: 8; PrPC surface inh: 3; RN4220 kill: 1; BJeLR viability: 0; VHR inh abs: 14; 3CLpro inhibitor: -2

Results for COc1ccc(C(=O)NC(=S)Nc2ccc(N3CCCC3)cc2)cc1 ?
ugtP null kill: 81; PrPC surface inh: 9; RN4220 kill: 5; BJeLR viability: 7; VHR inh abs: 12; 3CLpro inhibitor: -1

Results for CCOC1OC(C(=O)N2CCN(C)CC2)=CC(c2ccc(Br)cc2)C1CCCO (centres undefined) ?
ugtP null kill: 1; RN4220 kill: 4

What do the screens show for `Cc1nnnn1C(=Cc1ccccc1)C(=O)OCC(=O)N1CC2(C)CC1CC(C)(C)C2` (centres undefined)?
ugtP null kill: -12; RN4220 kill: -7

Results for O=C(Nc1ccc2c(c1)OCO2)c1cc(-c2cccc(O)c2)on1 ?
ugtP null kill: -16; PrPC surface inh: 17; RN4220 kill: -4; BJeLR viability: 1; VHR inh abs: 23; 3CLpro inhibitor: 2
